From PubChem BioAssay (EPA / NIEHS)
“And” between values parts separate entries of the source, which are not always exact repeats. Identical values can stand only once. Inconclusive results are not listed. More than one record can exist for a structure, and the calls need not agree. The source made the active and inactive calls. How the source made its calls, unless noted: active means hit-call score of the fitted dose curve at least 0.9, where 1 is the maximum; inactive means score below 0.9.

Tests used:
[1] = CCTE_Shafer_MEA_dev_per_burst_spike_percent: CCTE's Neural Network Formation Assay for Percent of Spikes in a Burst, Shafer Lab (AID 2284032);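 on AC50: fitted as a decrease in burst spike percentage below DMSO baseline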
Procedure, shortened: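 Rat primary cortical neurons on 16-electrode MEA wells, dosed from plating day 0 for 12 days with renewal on DIV 5 and 9; spikes-in-bursts percentage averaged over bursting electrodes, collapsed as AUC across days 5, 7, 9, 12; loss direction versus DMSO.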

[2] = CCTE_Shafer_MEA_dev_active_electrodes_number: CCTE's Neural Network Formation Assay for Number of Active Electrodes, Shafer Lab (AID 2284040; active means hit-call score of the fitted dose curve at least 0.9, where 1 is the maximum;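 on AC50: potency for loss of active electrodes versus DMSO so lower counts are hits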)
Procedure, shortened: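 Rat cortical primary cultures, 1.5 x 10^5 cells/well, PEI-coated MEA, laminin drop. Continuous exposure DIV 0–12; full media/compound change DIV 5, 9. Readout: electrodes with mean firing ≥5 spikes/min; AUC across days; loss vs DMSO.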

[3] = CCTE_Shafer_MEA_dev_burst_rate: CCTE's Neural Network Formation Assay for Burst Rate, Shafer Lab (AID 2284042);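 on AC50: potency for loss of burst rate below DMSO control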
Procedure, shortened: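 Cells plated, treated day 0; recorded DIV 5, 7, 9, 12; fed and re-treated DIV 5, 9. Endpoint: bursts per recording time, active-electrode well mean, trapezoidal AUC, fitted in decreasing direction against DMSO baseline.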

[4] = CCTE_Shafer_MEA_dev_per_burst_interspike_interval: CCTE's Neural Network Formation Assay for Burst Interspike Interval, Shafer Lab (AID 2284044);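 further: mean spike spacing inside bursts as AUC over recordings on days 5 7 9 12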;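 on AC50: potency for a decrease of within-burst interspike interval below DMSO level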
Procedure, shortened: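 Rat cortical primary cultures, 16 electrodes/well; compound from plating, renewed with full media change DIV 5 and 9. Spikes via adaptive detector; per-burst ISI well-mean over active bursting electrodes; AUC of DIV 5/7/9/12 recordings; loss-direction fit vs DMSO.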

[5] = CCTE_Shafer_MEA_dev_burst_duration_mean: CCTE's Neural Network Formation Assay for Mean Burst Duration, Shafer Lab (AID 2284045);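 on AC50: curve fitted for loss meaning shorter burst duration than DMSO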
Procedure, shortened: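 Primary rat cortical neurons on 48-well 16-electrode MEA plates, exposed from day 0 with renewal at DIV 5 and 9; spontaneous activity recorded on days 5, 7, 9, 12. Well-mean burst duration across bursting electrodes, collapsed as trapezoidal AUC; DMSO baseline.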

[6] = CCTE_Shafer_MEA_dev_interburst_interval_mean: CCTE's Neural Network Formation Assay for Mean Interburst Interval, Shafer Lab (AID 2284046);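 further: well-mean interburst interval of bursting electrodes as AUC over four recording days; curve fitted for decrease in interburst interval relative to DMSO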
Procedure, shortened: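 Developing rat cortical networks on 48-well MEAs receive compound from the day of plating. Burst intervals from each active electrode are averaged per well, and AUC over the recording days is fitted in the negative direction against DMSO.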

[7] = CCTE_Shafer_MEA_dev_inter_network_spike_interval_mean: CCTE's Neural Network Formation Assay for Mean Inter-network Spike Interval, Shafer Lab (AID 2284047);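 on AC50: potency for a decrease in mean inter-network spike interval below DMSO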
Procedure, shortened: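 Rat cortical cultures, 1.5 x 10^5 cells/well on 48-well MEA plates; continuous exposure days 0–12, medium and compound refreshed DIV 5, 9. Mean time between consecutive network-spike peaks; AUC across DIV 5/7/9/12; DMSO baseline, negative fitting direction.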

[8] = CCTE_Shafer_MEA_dev_network_spike_number: CCTE's Neural Network Formation Assay for Number of Network Spikes, Shafer Lab (AID 2284048);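 further: synchronized bursts across electrodes counted on days 5 7 9 12 and integrated as AUC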;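 on AC50: fit as a loss of signal meaning fewer network spikes than DMSO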
Procedure, shortened: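 Primary rat cortical neurons on PEI/laminin 48-well MEA plates, dosed from plating day 0 for 12 days, renewed at DIV 5 and 9. Network spike counts recorded DIV 5, 7, 9, 12, collapsed as trapezoidal AUC; DMSO baseline.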

[9] = CCTE_Shafer_MEA_dev_network_spike_peak: CCTE's Neural Network Formation Assay for Mean Number of Electrodes in Network Spike, Shafer Lab (AID 2284049);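 on AC50: fitted for loss of signal meaning fewer electrodes in network spikes than DMSO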
Procedure, shortened: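 Network-spike peak electrode count from recordings on days 5, 7, 9 and 12 was combined as trapezoidal area under the curve. Rat cortical cultures were treated continuously from plating, with compound renewed at each feed (DIV 5, 9); fits versus DMSO.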

[10] = target: Estrogen receptor (Homo sapiens) (UniProt P03372); assay: CCTE_Deisenroth_AIME_384WELL_LUC_Active: CCTE's 384-well Estrogen Receptor Transactivation Assay with AIME metabolic competence (ERTA luciferase; metabolism positive), Deisenroth Lab (AID 2284030; active means hit-call score of the fitted dose curve at least 0.9, where 1 is the maximum)
Procedure, shortened: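 Test chemicals (10-point series, 0.002 - 200 uM) were preincubated 2 hours with alginate-immobilized phenobarbital/beta-naphthoflavone-induced male Sprague Dawley rat liver S9; conditioned medium then went onto VM7Luc4E2 breast cells for 24 hour. Luciferase gain-of-signal fitted relative to 17beta-estradiol.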

[11] = target: Estrogen receptor (Homo sapiens) (UniProt P03372); assay: CCTE_Deisenroth_AIME_384WELL_LUC_Inactive: CCTE's 384-well Estrogen Receptor Transactivation Assay without AIME metabolic competence (ERTA luciferase; metabolism negative), Deisenroth Lab (AID 2284038; active means hit-call score of the fitted dose curve at least 0.9, where 1 is the maximum;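 further: VM7Luc4E2 breast cells given medium preincubated 2 h with S9-free microspheres; hits raise estrogen receptor luciferase signal so potencies reflect agonists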)
Procedure, shortened: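 Chemicals (10-point series, 0.002 - 200 uM) were incubated 2 hours with alginate-water microsphere lids lacking S9, then the conditioned medium was transferred to VM7Luc4E2 breast cells for 24 hour. Luciferase induction was read by bioluminescence, fitted upward relative to 17beta-estradiol.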

[12] = target: Estrogen receptor (Homo sapiens) (UniProt P03372); assay: CCTE_Deisenroth_AIME_384WELL_LUC_Shift: CCTE's 384-well Estrogen Receptor Transactivation Assay with AIME metabolic competence data shift (ERTA luciferase; difference in metabolism positive and negative), Deisenroth Lab (AID 2284041);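 further: shift is response with S9 minus without S9 so positive means metabolism raised ER signal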
Procedure, shortened: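 Chemicals (0.002–200 uM, 10 points) pre-incubated 2 h with alginate-encapsulated induced male Sprague Dawley rat liver S9 or S9-free, then medium applied 24 h to VM7Luc4E2 cells; luciferase. Endpoint is per-concentration difference, S9-positive minus negative.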

[13] = CCTE_Shafer_MEA_acute_cross_correlation_area: CCTE's Neural Acute Assay for Area of Cross Correlation, Shafer Lab (AID 2284024);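 further: area under pooled inter-electrode spike cross-correlation near zero lag as percent change from own baseline; curves fitted for loss of cross-correlation area so actives lower synchrony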
Procedure, shortened: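 Primary rat cortical neurons on 48-well MEA plates (16 electrodes/well) were recorded 40 min at baseline on DIV 13 or 15, then 40 min with compound (0.03-40 uM) at 37 C; cross-correlation area expressed as percent change from baseline.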

[14] = CCTE_Shafer_MEA_acute_synchrony_index: CCTE's Neural Acute Assay for Synchrony, Shafer Lab (AID 2284027);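 further: network synchrony index of spontaneous spiking in primary rat cortical neurons on MEAs; fitted for loss of signal so actives lower synchrony relative to DMSO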
Procedure, shortened: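 Primary rat cortical neurons on 16-electrode MEA wells were recorded 40 min at baseline (DIV 13 or 15) and 40 min after compound (0.03-40 uM) at 37 C. Synchrony index (0-1) expressed as percent change from baseline, versus DMSO.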

[15] = CCTE_Deisenroth_AIME_384WELL_CTox_Active: Cytotoxicity Assessment (CTOX) in CCTE's 384-well Estrogen Receptor Transactivation Assay with AIME metabolic competence (metabolism positive), Deisenroth Lab (AID 2284037; active means hit-call score of the fitted dose curve at least 0.9, where 1 is the maximum;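 further: chemicals first conditioned 2 h by alginate-bound induced rat liver S9 before cells; activity means signal loss indicating cell death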)
Procedure, shortened: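 Chemicals pre-incubated 2 hours with alginate-immobilised phenobarbital/beta-naphthoflavone-induced male Sprague Dawley rat liver S9, then conditioned medium applied 24 hour to VM7Luc4E2 cells. Viability by fluorogenic protease substrate; 10-point series 0.002 - 200 uM.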

[16] = CCTE_Deisenroth_AIME_384WELL_CTox_Inactive: Cytotoxicity Assessment (CTOX) in CCTE's 384-well Estrogen Receptor Transactivation Assay without AIME metabolic competence (metabolism negative), Deisenroth Lab (AID 2284039; active means hit-call score of the fitted dose curve at least 0.9, where 1 is the maximum;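 further: cell viability via live-cell protease substrate cleaved to fluorescent probe; cells exposed 24 h to medium preincubated 2 h with alginate-water beads without S9; loss of fluorescence signal means loss of viability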)
Procedure, shortened: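 Metabolism-negative arm: chemicals (10-point, 0.002 - 200 uM) preincubated 2 h with alginate-water lids, medium moved onto VM7Luc4E2 cells for 24 h. Fluorescent live-cell protease readout; bidirectional curve fit.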

Measured: AC50

Sequence of Estrogen receptor (Homo sapiens) (P03372 whole entry, looked up): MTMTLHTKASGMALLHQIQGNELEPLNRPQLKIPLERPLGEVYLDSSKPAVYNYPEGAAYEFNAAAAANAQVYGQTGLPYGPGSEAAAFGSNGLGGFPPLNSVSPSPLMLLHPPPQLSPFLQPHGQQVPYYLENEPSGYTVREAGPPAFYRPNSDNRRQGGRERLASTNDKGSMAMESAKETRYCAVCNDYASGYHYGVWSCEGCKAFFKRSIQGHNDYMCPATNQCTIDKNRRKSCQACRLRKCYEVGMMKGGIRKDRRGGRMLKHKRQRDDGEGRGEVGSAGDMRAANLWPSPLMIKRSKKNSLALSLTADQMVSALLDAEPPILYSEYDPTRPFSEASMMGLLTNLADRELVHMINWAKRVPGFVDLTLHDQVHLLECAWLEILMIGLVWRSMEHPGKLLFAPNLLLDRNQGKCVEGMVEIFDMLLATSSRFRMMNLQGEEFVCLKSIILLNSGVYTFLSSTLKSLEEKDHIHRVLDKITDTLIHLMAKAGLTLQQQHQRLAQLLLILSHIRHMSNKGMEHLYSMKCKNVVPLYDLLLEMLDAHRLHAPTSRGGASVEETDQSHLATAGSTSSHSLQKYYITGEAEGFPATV

CCOC(=O)CC(SP(=S)(OC)OC)C(=O)OCC (stereo not drawn)
inactive: [4] | [5] | [7] | [8]
active: [1] 20.9 µM and 15 µM | [2] 17.1 µM and 6.38 µM | [3] 22.7 µM and 2.98 µM | [4] 3.72 µM | [6] 16.8 µM and 15 µM | [8] 11.7 µM | [9] 14.2 µM and 8.93 µM

O=C(O)COc1nc(Cl)c(Cl)cc1Cl
inactive: [10] | [11] | [12]

C=CCC1=C(C)[C@@H](OC(=O)[C@@H]2[C@@H](C=C(C)C)C2(C)C)CC1=O
active: [14] 27.2 µM | [2] 6.82 µM | [9] 10 µM
not listed: [10] | [11] | [12] | [15] | [16]
inactive: all other assays above

CCON=C(CC)C1=C(O)CC(c2c(C)cc(C)cc2C)CC1=O (stereo not drawn)
inactive: [10] | [15] | [12]

CNC(=O)ON=CC(C)(C)SC
not listed: [10] | [11] | [12] | [15] | [16]
inactive: all other assays above

COP(=S)(OC)Oc1nc(Cl)c(Cl)cc1Cl
not listed: [10] | [11] | [12] | [15] | [16]
inactive: all other assays above

CCCCNC(=O)OCC#CI
active: [14] 15.5 µM | [1] 3.25 µM and 1.37 µM | [15] 145 µM | [16] 124 µM | [2] 3.93 µM and 1.81 µM | [3] 3.94 µM and 1.33 µM | [4] 7.65 µM and 1.63 µM | [5] 4.03 µM and 1.28 µM | [6] 3.24 µM and 2.21 µM | [8] 2.92 µM and 1.21 µM | [9] 3.81 µM and 1.53 µM
inactive: [13] | [12] | [7]

CC(C)(C)c1ccc(CSc2cnn(C(C)(C)C)c(=O)c2Cl)cc1
active: [13] 27.7 nM | [14] 3.24 µM | [1] 3.82 nM | [15] 19.8 µM | [2] 0.0031 µM | [3] 4.9 nM | [4] 0.00498 µM | [5] 1.67 nM | [6] 3 nM | [7] 2.8 nM | [8] 0.00216 µM | [9] 0.0022 µM
inactive: [16] | [12]

C#CCOS(=O)OC1CCCCC1Oc1ccc(C(C)(C)C)cc1 (stereo not drawn)
active: [14] 32.5 µM | [15] 18.6 µM
inactive: [13] | [16] | [12]
